Common to all, as to assay: DAPPL (digital affinity profiling via proximity ligation, sequencing); 10 mM Tris-HCl pH 7.5, 50 mM NaCl, 1 mM DTT, 4% glycerol, room temperature, 30 min; GST-TFs on glutathione beads, 16-mer random dsDNA library, 0.1% formaldehyde crosslink after washing; high values mean tight binding
One assay concerns the target T1, FEV (Homo sapiens, UniProt Q99581 1-238).
T1 sequence: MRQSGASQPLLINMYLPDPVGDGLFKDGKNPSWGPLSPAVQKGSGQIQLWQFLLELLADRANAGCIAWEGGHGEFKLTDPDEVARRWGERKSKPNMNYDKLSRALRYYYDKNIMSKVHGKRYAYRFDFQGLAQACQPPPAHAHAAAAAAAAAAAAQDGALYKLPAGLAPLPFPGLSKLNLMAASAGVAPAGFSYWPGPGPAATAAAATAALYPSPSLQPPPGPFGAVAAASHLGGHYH
The following applies: protein: recombinant; tags: N-terminal GST; dsDNA, one strand shown. The method, boiled down: (§1)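 Binding signal is each hexamer's read frequency for a factor divided by its frequency in the tag-only sample. The factors were GST-fused human transcription factors from yeast, captured on glutathione beads, DNA-barcoded and pooled with that sample. Pools were incubated with 200 nmole of a random double-stranded 16-mer DNA library in Tris/NaCl/DTT/glycerol buffer at room temperature for 30 min, then washed, crosslinked with 0.1% formaldehyde, proximity-ligated with BsaI/T4 ligase (1 h, 37 °C), PCR-amplified and sequenced on an Illumina NextSeq500.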

The target of the next assay is ETV5 (Homo sapiens, UniProt P41161 1-510). To be noted: protein: recombinant; tags: N-terminal GST; dsDNA, one strand shown. In short, it runs like this: as §1
A further assay addresses HSF1 (Homo sapiens, UniProt Q00613 1-529). The following applies: protein: recombinant; tags: N-terminal GST; chain copies: 3; dsDNA, one strand shown. In short, it runs like this:
as §1

Another assay concerns the target T2, SPIC (Homo sapiens, UniProt Q8N5J4 1-248).
T2 sequence: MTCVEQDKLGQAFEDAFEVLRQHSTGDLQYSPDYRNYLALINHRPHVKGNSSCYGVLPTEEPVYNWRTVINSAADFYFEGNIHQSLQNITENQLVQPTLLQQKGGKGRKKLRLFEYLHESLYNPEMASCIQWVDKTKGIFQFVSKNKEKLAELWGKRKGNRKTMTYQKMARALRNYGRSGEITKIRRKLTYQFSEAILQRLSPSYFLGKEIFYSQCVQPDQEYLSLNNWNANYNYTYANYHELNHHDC
To be noted: protein: recombinant; tags: N-terminal GST; dsDNA, one strand shown. In short, it runs like this:
as §1

The target of the next assay is ELF4 (Homo sapiens, UniProt Q99607 1-663). The following applies: protein: recombinant; tags: N-terminal GST; dsDNA, one strand shown. In short, it runs like this: as §1
The target in the next assay is T3, ELK4 (Homo sapiens, UniProt P28324-2 1-405).
T3 sequence: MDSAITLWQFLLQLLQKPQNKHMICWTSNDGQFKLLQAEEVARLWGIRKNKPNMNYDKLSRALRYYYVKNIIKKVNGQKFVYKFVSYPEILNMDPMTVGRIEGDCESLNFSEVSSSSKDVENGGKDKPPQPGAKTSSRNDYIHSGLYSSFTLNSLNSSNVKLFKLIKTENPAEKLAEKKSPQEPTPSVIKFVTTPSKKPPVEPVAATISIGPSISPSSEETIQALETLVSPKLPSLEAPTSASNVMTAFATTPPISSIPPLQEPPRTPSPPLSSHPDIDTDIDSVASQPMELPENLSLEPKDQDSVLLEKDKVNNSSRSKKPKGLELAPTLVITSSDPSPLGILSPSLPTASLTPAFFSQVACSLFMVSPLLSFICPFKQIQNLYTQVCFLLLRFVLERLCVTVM
To be noted: protein: recombinant; tags: N-terminal GST; dsDNA, one strand shown. The method, boiled down:
as §1

Another assay concerns the target T4, ETV2 (Homo sapiens, UniProt O00321 1-342).
T4 sequence: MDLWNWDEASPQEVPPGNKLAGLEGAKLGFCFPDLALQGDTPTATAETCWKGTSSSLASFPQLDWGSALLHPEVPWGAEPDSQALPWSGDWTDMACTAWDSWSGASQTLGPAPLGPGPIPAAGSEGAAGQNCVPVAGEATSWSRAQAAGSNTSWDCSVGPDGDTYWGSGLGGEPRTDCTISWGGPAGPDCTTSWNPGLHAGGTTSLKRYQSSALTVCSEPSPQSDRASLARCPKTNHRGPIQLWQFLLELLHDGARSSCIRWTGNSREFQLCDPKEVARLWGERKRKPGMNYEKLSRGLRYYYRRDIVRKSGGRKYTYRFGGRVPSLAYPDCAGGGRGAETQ
The following applies: protein: recombinant; tags: N-terminal GST; dsDNA, one strand shown. In short, it runs like this:
as §1

For a further assay, the target named is T5, ELF3 (Homo sapiens, UniProt P78545 1-371).
T5 sequence: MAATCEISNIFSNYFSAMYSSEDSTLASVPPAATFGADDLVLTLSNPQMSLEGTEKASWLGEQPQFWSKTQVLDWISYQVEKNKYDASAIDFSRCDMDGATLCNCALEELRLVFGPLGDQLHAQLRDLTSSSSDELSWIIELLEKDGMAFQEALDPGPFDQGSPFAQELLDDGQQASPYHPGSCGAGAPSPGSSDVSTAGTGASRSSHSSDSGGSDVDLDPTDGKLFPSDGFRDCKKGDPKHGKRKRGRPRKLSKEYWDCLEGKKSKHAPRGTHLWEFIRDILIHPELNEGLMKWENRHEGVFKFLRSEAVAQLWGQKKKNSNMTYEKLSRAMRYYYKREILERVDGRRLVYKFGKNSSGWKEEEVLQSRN
The following applies: protein: recombinant; tags: N-terminal GST; dsDNA, one strand shown. In short, it runs like this:
as §1

The next assay concerns the target CRX (Homo sapiens, UniProt O43186 1-299). To be noted: protein: recombinant; tags: N-terminal GST; dsDNA, one strand shown. The method, boiled down: as §1
Another assay addresses ETV1 (Homo sapiens, UniProt P50549 1-477). To be noted: protein: recombinant; tags: N-terminal GST; dsDNA, one strand shown. The method, boiled down:
as §1

Another assay has as its target T6, ERF (Homo sapiens, UniProt P50548 1-548).
T6 sequence: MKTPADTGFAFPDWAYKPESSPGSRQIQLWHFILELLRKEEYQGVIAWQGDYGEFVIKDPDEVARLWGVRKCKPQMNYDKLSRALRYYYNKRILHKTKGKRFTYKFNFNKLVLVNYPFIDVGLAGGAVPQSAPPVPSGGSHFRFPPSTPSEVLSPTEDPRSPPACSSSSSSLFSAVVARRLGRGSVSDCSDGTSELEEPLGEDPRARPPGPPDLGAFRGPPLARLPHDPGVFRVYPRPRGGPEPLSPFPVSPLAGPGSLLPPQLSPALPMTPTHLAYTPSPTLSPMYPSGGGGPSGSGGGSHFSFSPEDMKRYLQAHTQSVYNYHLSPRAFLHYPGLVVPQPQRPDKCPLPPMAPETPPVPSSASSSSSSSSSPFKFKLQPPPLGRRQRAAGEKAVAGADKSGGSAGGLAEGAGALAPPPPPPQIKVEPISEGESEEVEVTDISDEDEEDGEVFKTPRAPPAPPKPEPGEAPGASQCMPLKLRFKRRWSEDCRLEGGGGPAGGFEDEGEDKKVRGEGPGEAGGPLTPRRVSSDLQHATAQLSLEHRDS
To be noted: protein: recombinant; tags: N-terminal GST; dsDNA, one strand shown. In short, it runs like this: as §1

In another assay the target is T7, ETV3L (Homo sapiens, UniProt Q6ZN32 1-361).
T7 sequence: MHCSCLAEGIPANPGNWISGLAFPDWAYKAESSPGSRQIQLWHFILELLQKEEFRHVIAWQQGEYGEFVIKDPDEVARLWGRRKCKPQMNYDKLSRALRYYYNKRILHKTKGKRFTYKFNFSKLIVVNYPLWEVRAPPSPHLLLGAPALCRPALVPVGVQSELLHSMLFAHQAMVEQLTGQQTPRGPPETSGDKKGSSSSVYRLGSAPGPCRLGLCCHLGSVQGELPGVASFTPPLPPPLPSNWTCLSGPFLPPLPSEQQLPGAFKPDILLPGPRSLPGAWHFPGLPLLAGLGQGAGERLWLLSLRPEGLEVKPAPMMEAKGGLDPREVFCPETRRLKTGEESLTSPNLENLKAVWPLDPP
The following applies: protein: recombinant; tags: N-terminal GST; dsDNA, one strand shown. The method, boiled down:
as §1

The target of another assay is T8, ETS2 (Homo sapiens, UniProt P15036 1-469).
T8 sequence: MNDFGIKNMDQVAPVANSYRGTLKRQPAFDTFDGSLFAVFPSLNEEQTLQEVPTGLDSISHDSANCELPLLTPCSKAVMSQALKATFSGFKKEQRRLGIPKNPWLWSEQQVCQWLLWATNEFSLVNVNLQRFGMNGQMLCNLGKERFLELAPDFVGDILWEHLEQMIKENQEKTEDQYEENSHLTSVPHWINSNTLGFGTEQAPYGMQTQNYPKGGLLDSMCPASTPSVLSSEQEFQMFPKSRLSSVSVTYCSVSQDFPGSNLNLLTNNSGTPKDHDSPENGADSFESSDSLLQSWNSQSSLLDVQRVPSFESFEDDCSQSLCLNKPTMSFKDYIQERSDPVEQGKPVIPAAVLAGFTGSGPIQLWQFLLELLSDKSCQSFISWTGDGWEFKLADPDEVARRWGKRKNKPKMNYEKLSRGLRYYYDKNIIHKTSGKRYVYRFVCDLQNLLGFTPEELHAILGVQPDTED
The following applies: protein: recombinant; tags: N-terminal GST; dsDNA, one strand shown. In short, it runs like this:
as §1

A further assay addresses T9, SPDEF (Homo sapiens, UniProt O95238 1-335).
T9 sequence: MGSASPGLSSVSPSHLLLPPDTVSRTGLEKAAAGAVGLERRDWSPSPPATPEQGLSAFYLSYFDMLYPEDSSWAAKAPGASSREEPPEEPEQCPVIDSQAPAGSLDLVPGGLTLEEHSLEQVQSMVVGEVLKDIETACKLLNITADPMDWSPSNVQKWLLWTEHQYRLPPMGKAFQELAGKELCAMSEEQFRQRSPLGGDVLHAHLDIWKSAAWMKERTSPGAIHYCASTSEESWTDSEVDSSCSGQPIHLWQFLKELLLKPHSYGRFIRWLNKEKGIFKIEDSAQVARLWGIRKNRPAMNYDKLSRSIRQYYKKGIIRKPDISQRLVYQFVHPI
To be noted: protein: recombinant; tags: N-terminal GST; dsDNA, one strand shown. In short, it runs like this: as §1

Another assay concerns the target T10, ETV7 (Homo sapiens, UniProt Q9Y603 1-341).
T10 sequence: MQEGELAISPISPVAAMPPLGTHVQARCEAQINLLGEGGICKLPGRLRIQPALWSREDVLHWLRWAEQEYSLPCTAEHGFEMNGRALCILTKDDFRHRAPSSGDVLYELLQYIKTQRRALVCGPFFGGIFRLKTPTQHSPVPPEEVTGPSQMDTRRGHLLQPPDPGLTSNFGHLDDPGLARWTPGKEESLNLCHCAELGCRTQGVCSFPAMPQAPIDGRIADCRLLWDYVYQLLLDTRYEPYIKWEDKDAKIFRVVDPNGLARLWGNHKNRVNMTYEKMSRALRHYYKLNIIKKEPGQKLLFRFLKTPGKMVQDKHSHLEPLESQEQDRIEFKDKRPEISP
The following applies: protein: recombinant; tags: N-terminal GST; dsDNA, one strand shown. In short, it runs like this: as §1

The target in a further assay is T11, ELF5 (Homo sapiens, UniProt Q9UKW6-2 1-255).
T11 sequence: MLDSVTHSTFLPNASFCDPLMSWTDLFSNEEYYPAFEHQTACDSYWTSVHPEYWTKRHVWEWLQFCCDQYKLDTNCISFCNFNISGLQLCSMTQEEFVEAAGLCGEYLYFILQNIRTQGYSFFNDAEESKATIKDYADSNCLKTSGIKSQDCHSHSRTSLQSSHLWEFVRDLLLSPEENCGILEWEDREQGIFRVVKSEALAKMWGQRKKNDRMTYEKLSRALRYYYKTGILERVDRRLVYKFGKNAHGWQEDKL
The following applies: protein: recombinant; tags: N-terminal GST; dsDNA, one strand shown. In short, it runs like this:
as §1

The target of a further assay is T12, ETV3 (Homo sapiens, UniProt P41162-2 1-143).
T12 sequence: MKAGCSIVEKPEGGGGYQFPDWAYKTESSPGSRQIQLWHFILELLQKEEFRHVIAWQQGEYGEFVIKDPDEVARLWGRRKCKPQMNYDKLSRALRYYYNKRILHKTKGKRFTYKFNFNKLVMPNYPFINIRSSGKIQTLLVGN
The following applies: protein: recombinant; tags: N-terminal GST; dsDNA, one strand shown. The method, boiled down: as §1

A further assay deals with ETV6 (Homo sapiens, UniProt P41212 1-452). The following applies: protein: recombinant; tags: N-terminal GST; dsDNA, one strand shown. The method, boiled down:
as §1

Chain of ELF4 (Q99607 whole entry): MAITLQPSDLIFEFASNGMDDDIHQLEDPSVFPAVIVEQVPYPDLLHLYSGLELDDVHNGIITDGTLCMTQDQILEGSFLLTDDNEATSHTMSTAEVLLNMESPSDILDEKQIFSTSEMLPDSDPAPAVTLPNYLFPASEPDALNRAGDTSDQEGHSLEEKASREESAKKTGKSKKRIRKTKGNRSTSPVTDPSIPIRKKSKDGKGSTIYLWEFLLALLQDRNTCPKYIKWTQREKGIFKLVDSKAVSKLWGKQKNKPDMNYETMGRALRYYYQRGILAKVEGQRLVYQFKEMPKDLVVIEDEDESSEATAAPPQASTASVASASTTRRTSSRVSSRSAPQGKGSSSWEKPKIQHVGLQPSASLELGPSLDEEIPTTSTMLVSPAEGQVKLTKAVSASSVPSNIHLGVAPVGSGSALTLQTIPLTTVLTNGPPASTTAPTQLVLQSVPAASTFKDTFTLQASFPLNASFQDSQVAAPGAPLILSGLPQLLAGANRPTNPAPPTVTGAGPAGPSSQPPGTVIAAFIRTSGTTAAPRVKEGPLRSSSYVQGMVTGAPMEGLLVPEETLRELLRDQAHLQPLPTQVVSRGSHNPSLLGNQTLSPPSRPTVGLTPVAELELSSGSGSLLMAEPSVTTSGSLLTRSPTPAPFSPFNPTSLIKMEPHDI
Chain of ETV1 (P50549 whole entry): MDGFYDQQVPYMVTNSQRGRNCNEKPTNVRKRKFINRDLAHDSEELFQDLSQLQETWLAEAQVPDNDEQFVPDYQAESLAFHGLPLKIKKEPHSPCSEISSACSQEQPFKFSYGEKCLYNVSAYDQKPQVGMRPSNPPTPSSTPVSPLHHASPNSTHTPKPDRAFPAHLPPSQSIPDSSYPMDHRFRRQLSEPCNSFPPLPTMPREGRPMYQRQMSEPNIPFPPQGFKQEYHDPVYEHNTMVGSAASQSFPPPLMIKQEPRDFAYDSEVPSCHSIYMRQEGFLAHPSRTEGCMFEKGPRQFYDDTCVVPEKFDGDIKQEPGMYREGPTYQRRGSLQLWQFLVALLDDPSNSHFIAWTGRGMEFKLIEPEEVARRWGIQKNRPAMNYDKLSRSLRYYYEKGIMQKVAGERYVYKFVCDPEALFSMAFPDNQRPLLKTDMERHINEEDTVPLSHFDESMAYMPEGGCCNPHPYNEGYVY
Chain of HSF1 (Q00613 whole entry): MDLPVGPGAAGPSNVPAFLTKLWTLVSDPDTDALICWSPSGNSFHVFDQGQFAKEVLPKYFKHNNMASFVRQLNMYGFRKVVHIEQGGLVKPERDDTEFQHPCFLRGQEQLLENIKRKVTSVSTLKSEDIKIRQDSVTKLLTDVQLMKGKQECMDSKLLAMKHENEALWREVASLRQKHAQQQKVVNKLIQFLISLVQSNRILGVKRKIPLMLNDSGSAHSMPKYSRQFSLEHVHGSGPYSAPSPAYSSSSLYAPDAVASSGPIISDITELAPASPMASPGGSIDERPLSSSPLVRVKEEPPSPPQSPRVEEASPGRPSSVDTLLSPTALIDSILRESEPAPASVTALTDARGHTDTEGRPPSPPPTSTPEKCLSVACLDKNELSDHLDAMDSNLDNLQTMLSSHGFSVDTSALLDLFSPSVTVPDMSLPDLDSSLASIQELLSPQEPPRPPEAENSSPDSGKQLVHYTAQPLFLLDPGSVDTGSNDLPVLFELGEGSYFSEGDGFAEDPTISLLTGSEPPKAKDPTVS
Chain of ETV5 (P41161 whole entry): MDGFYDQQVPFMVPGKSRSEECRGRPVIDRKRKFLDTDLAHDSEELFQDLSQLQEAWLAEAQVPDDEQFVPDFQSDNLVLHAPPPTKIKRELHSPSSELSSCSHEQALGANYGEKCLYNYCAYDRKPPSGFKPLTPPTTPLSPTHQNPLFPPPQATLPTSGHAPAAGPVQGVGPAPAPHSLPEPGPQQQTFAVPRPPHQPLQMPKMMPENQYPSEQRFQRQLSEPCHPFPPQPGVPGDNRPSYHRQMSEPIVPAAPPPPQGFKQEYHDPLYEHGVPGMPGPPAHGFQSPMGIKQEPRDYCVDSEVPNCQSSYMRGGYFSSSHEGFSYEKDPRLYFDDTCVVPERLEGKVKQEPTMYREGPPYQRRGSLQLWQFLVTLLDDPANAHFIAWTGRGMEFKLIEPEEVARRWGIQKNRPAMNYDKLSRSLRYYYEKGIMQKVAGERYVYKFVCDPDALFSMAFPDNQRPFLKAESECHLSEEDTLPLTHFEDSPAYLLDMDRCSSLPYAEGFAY
Chain of CRX (O43186 whole entry): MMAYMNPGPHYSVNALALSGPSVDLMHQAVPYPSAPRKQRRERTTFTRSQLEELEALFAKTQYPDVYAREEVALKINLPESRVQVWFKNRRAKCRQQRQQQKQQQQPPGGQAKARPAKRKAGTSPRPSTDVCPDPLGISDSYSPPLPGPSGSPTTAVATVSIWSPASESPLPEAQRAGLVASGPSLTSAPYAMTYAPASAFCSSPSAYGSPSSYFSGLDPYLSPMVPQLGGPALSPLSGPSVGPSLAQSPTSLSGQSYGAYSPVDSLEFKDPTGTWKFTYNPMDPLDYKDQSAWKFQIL
Chain of ETV6 (P41212 whole entry): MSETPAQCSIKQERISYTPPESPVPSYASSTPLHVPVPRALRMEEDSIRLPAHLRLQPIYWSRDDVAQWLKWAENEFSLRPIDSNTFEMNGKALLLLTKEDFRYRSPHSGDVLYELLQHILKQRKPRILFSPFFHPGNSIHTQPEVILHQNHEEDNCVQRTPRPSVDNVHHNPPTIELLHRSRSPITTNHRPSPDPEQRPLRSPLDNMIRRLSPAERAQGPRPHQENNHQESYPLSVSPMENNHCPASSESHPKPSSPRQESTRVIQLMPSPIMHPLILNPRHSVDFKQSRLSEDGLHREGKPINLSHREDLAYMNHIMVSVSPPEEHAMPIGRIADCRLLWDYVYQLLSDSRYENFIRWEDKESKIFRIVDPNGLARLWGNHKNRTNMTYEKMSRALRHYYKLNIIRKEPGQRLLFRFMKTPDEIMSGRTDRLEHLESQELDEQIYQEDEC

As to ACCTAC, the binding signal with FEV was 1.17 fold enrichment (6-mer frequency, TF over GST control); with ETV5 it was 1.13 fold enrichment (6-mer frequency, TF over GST control); with HSF1, 1.07 fold enrichment (6-mer frequency, TF over GST control); with SPIC, 1.13 fold enrichment (6-mer frequency, TF over GST control); in the assay with ELF4, 1.24 fold enrichment (6-mer frequency, TF over GST control); with ELK4, 1.22 fold enrichment (6-mer frequency, TF over GST control). Besides, the binding signal in the assay with ETV2 was 1.23 fold enrichment (6-mer frequency, TF over GST control); in the assay with ELF3, 1.29 fold enrichment (6-mer frequency, TF over GST control); with CRX, 1.02 fold enrichment (6-mer frequency, TF over GST control); with ETV1 it was 1.23 fold enrichment (6-mer frequency, TF over GST control); in the assay with ERF, 1.17 fold enrichment (6-mer frequency, TF over GST control); with ETV3L, 1.26 fold enrichment (6-mer frequency, TF over GST control). The binding signal with ETS2 was 1.2 fold enrichment (6-mer frequency, TF over GST control); with SPDEF, 1.17 fold enrichment (6-mer frequency, TF over GST control); in the assay with ETV7 it was 1.09 fold enrichment (6-mer frequency, TF over GST control); with ELF5, 1.29 fold enrichment (6-mer frequency, TF over GST control); with ETV3 it was 1.25 fold enrichment (6-mer frequency, TF over GST control); with ETV6, 1.32 fold enrichment (6-mer frequency, TF over GST control).

These data come from paper PMC7862700, “An all-to-all approach to the identification of sequence-specific readers for epigenetic DNA modifications on cytosine”.
